For 15 compounds, growth results are on record in PubChem BioAssay (NCI).

The panel holds about 83,000 compounds, 20% with a hit somewhere; the sample as a whole holds those more often.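 The test compound was applied at a single concentration to cells in 96-well plates for 48 hours, and percent growth was recorded.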 Unmarked numbers belong to inactive results. The source made the active and inactive calls. The calls were made as follows: active = growth percent below 10; inactive = the rest.

Some test systems named below: RPMI-8226 leukemia; OVCAR-8 ovarian; OVCAR-5 ovarian; OVCAR-4 ovarian; SK-OV-3 ovarian; IGROV1 ovarian; OVCAR-3 ovarian; HS 578T breast; NCI/ADR-RES ovarian.
What all share (experiment): NCI-60 one-dose screen, 48 h (100 = growth as untreated, 0 = no growth, -100 = all killed)
What all share (details): 10 µM

As for `CCOC(=O)c1[nH]c(C)c(C(C)=O)c1C`, the growth is -7.82% (active) with RPMI-8226 leukemia; 96.1% with OVCAR-8 ovarian; 88% with OVCAR-5 ovarian; 86.8% in the experiment on OVCAR-4 ovarian; 101% in the experiment on SK-OV-3 ovarian; 102% in the experiment with IGROV1 ovarian. Also, the results for the growth with OVCAR-3 ovarian, in the experiment on HS 578T breast and in the experiment with NCI/ADR-RES ovarian were 95%, 91.6% and 98%, respectively.
In the case of `CCOC(=O)C(C#N)Cc1ccccc1` (stereo not given), the growth in the experiment with RPMI-8226 leukemia is 101%; in the experiment on OVCAR-8 ovarian it was 115%; in the experiment with OVCAR-5 ovarian, 103%; with OVCAR-4 ovarian it was 114%; with SK-OV-3 ovarian it was 123%; in the experiment on IGROV1 ovarian it was 114%. Also, the growth is 117% in the experiment on OVCAR-3 ovarian, 112% with HS 578T breast and 117% in the experiment on NCI/ADR-RES ovarian.
In the case of `CN(C)CCN(C)CC(C)(C)C(=O)/C=C/c1ccc(Cl)cc1`, the growth in the experiment on RPMI-8226 leukemia is -24.1% (active); in the experiment with OVCAR-8 ovarian, -35.4% (active); with OVCAR-5 ovarian, 3.63% (active); in the experiment on OVCAR-4 ovarian, 7.86% (active); with SK-OV-3 ovarian it was 5.56% (active); in the experiment on IGROV1 ovarian, 15.6%. Further, the growth was 10.4% in the experiment with OVCAR-3 ovarian, -4.14% (active) in the experiment on HS 578T breast and -36.1% (active) in the experiment with NCI/ADR-RES ovarian.
`COCCCNC(=O)c1nnn2c1nc(N)c1cc(Cl)ccc12`: the growth was 96.9% in the experiment with RPMI-8226 leukemia; 103% in the experiment with OVCAR-8 ovarian; 109% in the experiment with OVCAR-5 ovarian; 90.7% in the experiment with OVCAR-4 ovarian; 79.2% with SK-OV-3 ovarian; 78.6% with IGROV1 ovarian. Besides, the growth in the experiment on OVCAR-3 ovarian is 81.1%; in the experiment on HS 578T breast, 90.4%; with NCI/ADR-RES ovarian it was 93.9%.
In the case of `O=C1NC(=O)C2C(=O)NC(=O)C1C21CCc2ccccc21` (stereo not given), the growth in the experiment on RPMI-8226 leukemia is 115%; in the experiment with OVCAR-8 ovarian, 103%; with OVCAR-5 ovarian, 110%; with OVCAR-4 ovarian, 105%; with SK-OV-3 ovarian, 116%; in the experiment with IGROV1 ovarian it was 109%. Also, the growth in the experiment with OVCAR-3 ovarian was 115%; with HS 578T breast it was 89%; in the experiment with NCI/ADR-RES ovarian, 100%.
Turning to `CC(=O)Cc1cc(-c2cc(CC(C)=O)[nH]n2)n[nH]1`, the growth with RPMI-8226 leukemia was 109%; in the experiment with OVCAR-8 ovarian, 98.5%; with OVCAR-5 ovarian, 90.2%; with OVCAR-4 ovarian, 101%; in the experiment with SK-OV-3 ovarian, 90.9%; with IGROV1 ovarian, 104%. Also, the growth in the experiment with OVCAR-3 ovarian was 111%; with HS 578T breast it was 93.2%; in the experiment on NCI/ADR-RES ovarian it was 96.7%.
With `CCOc1ccccc1/C=N/Nc1nc2ccccc2o1`, the growth is 105% with RPMI-8226 leukemia; 108% in the experiment on OVCAR-8 ovarian; 97.3% in the experiment with OVCAR-5 ovarian; 41.9% with OVCAR-4 ovarian; 94.2% with SK-OV-3 ovarian; 116% in the experiment with IGROV1 ovarian. In addition, the growth in the experiment on OVCAR-3 ovarian was 122%; in the experiment on HS 578T breast, 101%; in the experiment on NCI/ADR-RES ovarian, 97.6%.
For the compound `COc1ccc(-c2cc(-c3cc(-c4ccc(OC)cc4)nc(N)n3)nc(N)n2)cc1`, the growth in the experiment on RPMI-8226 leukemia was 99.5%; in the experiment with OVCAR-8 ovarian, 99.1%; in the experiment on OVCAR-5 ovarian, 93.5%; in the experiment with OVCAR-4 ovarian, 99.6%; in the experiment on SK-OV-3 ovarian, 106%; in the experiment with IGROV1 ovarian it was 109%. The growth is 107% in the experiment with OVCAR-3 ovarian, 96.4% with HS 578T breast and 100% in the experiment on NCI/ADR-RES ovarian.
Consider `COc1cc(CCN=Cc2ccccc2O)c([N+](=O)[O-])cc1OC`, for which the growth with RPMI-8226 leukemia was 105%; in the experiment on OVCAR-8 ovarian it was 107%; in the experiment on OVCAR-5 ovarian, 101%; with OVCAR-4 ovarian, 120%; in the experiment with SK-OV-3 ovarian, 108%; with IGROV1 ovarian, 96.5%. Further, the results for the growth in the experiment with OVCAR-3 ovarian, in the experiment with HS 578T breast and with NCI/ADR-RES ovarian were 101%, 114% and 103%, respectively.
Turning to `O=C(O)/C=C/C(=O)NCc1ccccc1`, the growth is 94.7% with RPMI-8226 leukemia; 108% in the experiment on OVCAR-8 ovarian; 107% in the experiment on OVCAR-5 ovarian; 107% with OVCAR-4 ovarian; 112% with SK-OV-3 ovarian; 98.4% with IGROV1 ovarian. The growth with OVCAR-3 ovarian is 109%; in the experiment with HS 578T breast it was 113%; in the experiment on NCI/ADR-RES ovarian it was 102%.
With `CC(C)COC(=O)COC(=O)OCCOCCOC(=O)OCC(=O)OCC(C)C`, the growth in the experiment with RPMI-8226 leukemia is 97.3%; with OVCAR-8 ovarian, 99.7%; in the experiment on OVCAR-5 ovarian, 101%; in the experiment with OVCAR-4 ovarian, 110%; in the experiment on SK-OV-3 ovarian it was 100%; in the experiment on IGROV1 ovarian, 105%. The growth in the experiment on OVCAR-3 ovarian is 126%; with HS 578T breast it was 124%; in the experiment with NCI/ADR-RES ovarian, 106%.
On to `COc1ccc(C2OC(N)=C(O)C2=O)cc1OC` (stereo not given), for which the growth in the experiment on RPMI-8226 leukemia is 104%; in the experiment on OVCAR-8 ovarian it was 105%; in the experiment on OVCAR-5 ovarian, 96.7%; with OVCAR-4 ovarian, 103%; in the experiment with SK-OV-3 ovarian, 99.5%; in the experiment with IGROV1 ovarian, 106%. Further, the growth with OVCAR-3 ovarian is 114%; in the experiment with HS 578T breast it was 70.1%; in the experiment with NCI/ADR-RES ovarian it was 103%.
On to `COc1ccc(/C=C/c2cccc[n+]2C)cc1`, for which the growth was 90.3% in the experiment with RPMI-8226 leukemia; 105% in the experiment on OVCAR-8 ovarian; 95.8% in the experiment on OVCAR-5 ovarian; 107% in the experiment with OVCAR-4 ovarian; 78.8% with SK-OV-3 ovarian; 85.3% in the experiment with IGROV1 ovarian. Moreover, the growth was 103% in the experiment with OVCAR-3 ovarian, 119% in the experiment with HS 578T breast and 103% with NCI/ADR-RES ovarian.
In the case of `COC(=O)c1cccc(Br)c1`, the growth was 106% in the experiment on RPMI-8226 leukemia; 112% in the experiment on OVCAR-8 ovarian; 88.8% in the experiment on OVCAR-5 ovarian; 112% with OVCAR-4 ovarian; 118% with SK-OV-3 ovarian; 116% in the experiment on IGROV1 ovarian. The growth is 121% in the experiment with OVCAR-3 ovarian, 117% in the experiment on HS 578T breast and 106% with NCI/ADR-RES ovarian.
Turning to `O=C1OC(c2ccc(F)cc2)CC1CN1CCOCC1` (stereo not given), the growth was 75.6% in the experiment on RPMI-8226 leukemia; 99.5% with OVCAR-8 ovarian; 112% in the experiment on OVCAR-5 ovarian; 101% with OVCAR-4 ovarian; 107% in the experiment on SK-OV-3 ovarian; 104% in the experiment on IGROV1 ovarian. The growth in the experiment with OVCAR-3 ovarian is 101%; in the experiment on HS 578T breast, 113%; in the experiment on NCI/ADR-RES ovarian it was 101%.
